Pf growth 48h – inhibits P. falciparum growth in the first generation, 48 h. P. falciparum luciferase growth in erythrocytes, 48 h. Potency, µM (highest dose often 28.7 µM), most hits filed as inhibitors. 310,000 compounds, 5.9% hits
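First compound was added to culture medium, then infected red cells at 0.1% parasitemia and 2% hematocrit (final). After incubation at 37 C under 5% CO2, luciferase detection reagent was dispensed and light output recorded.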
SARS PLpro yeast – inhibitors of SARS-CoV papain-like protease in yeast | S. cerevisiae expressing SARS-CoV PLpro, growth rescue | Potency, µM (titrated, usually from 32.9 µM), usual class: activators | 330,000 compounds, 0.19% hits; calls by dose curve; also: nearly all actives have a fitted effect of over 55% in size
AmpC inh detg – blocks E. coli AmpC beta-lactamase in detergent assay | AmpC hydrolysis of nitrocefin, absorbance 480 nm, 0.01% Triton | Potency, µM (highest dose often 114 µM), most hits filed as inhibitors | 370,000 compounds, 0.041% hits; also: nearly all actives have a fitted effect of over 25% in size
Target sequence (P00811 whole entry, looked up): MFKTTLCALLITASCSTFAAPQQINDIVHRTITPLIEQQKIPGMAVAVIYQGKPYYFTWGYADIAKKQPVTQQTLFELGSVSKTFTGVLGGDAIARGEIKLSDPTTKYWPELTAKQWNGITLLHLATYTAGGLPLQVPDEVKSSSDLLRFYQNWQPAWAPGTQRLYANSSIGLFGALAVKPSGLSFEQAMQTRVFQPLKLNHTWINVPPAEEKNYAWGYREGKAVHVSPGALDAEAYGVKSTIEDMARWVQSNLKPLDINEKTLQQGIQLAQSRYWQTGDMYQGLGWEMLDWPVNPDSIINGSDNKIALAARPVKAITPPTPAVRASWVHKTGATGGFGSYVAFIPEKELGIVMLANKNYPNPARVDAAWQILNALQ
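20 mM phosphate pH 7.0 + 0.01% (detergent screen) or 0.0001% Triton X-100; 5.3 nM AmpC reagent; cpd preinc 15 min RT; nitrocefin (800 uM stock) to start; A480 q20 s × 4 min; Activity was normalised to no-enzyme and no-compound control wells.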
Pf growth 96h – inhibits malaria parasite growth, 96 h; P. falciparum luciferase reporter growth, 96 h; Potency, µM (highest dose often 28.7 µM), hits mostly inhibitors; 320,000 compounds, 6.9% hits; AID 504834
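Plates of compound plus infected erythrocytes (2% hematocrit, 0.05% parasitemia final) incubate 96 hours, 37 C, 5% CO2. Detection reagent added; reduced luminescence from the parasites' luciferase reporter flags inhibition.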
AmpC inh no detg – blocks E. coli AmpC beta-lactamase in detergent-free assay. AID 485341. Potency, µM (doses to about 57.1 µM), actives largely listed as inhibitors. AmpC nitrocefin hydrolysis, absorbance 480 nm, 0.0001% Triton. 330,000 compounds, 0.52% hits; also: nearly all actives have a fitted effect of over 20% in size
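20 mM phosphate pH 7.0 + 0.01% (detergent screen) or 0.0001% Triton X-100; 5.3 nM AmpC reagent; cpd preinc 15 min RT; nitrocefin (800 uM stock) to start; A480 q20 s × 4 min; Activity was normalised to no-enzyme and no-compound control wells.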
Sm TGR inh – inhibitors of Schistosoma mansoni thioredoxin glutathione reductase; Q962Y6; purified TGR, DTNB reduction, TNB absorbance 405 nm; 360,000 compounds, 3% hits; Potency, µM (titrated, usually from 114 µM), usual class: inhibitors; AID 485364; also: nearly all actives have a fitted effect of over 60% in size
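TGR 20 nM + NADPH 100 uM (dispensed conc.), cpd preinc 15 min RT; start with NADPH (500 uM addition) then DTNB (15 mM addition). Kinetic TNB absorbance, 405 nm filter. Four-parameter Hill fit across titration.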
Each line names hits and unclear results; the compound was inactive in the other large screens. Compounds with a hit are over-represented: about 12% of the library has one in this group of screens. Unless noted, calls follow the shape of the dose curve; as a rule, active = well fitted curve in the direction sought with a large enough effect; inconclusive = small, poorly fitted or top-dose-only effect, or another doubt; inactive = no such curve, though single readings can be large; an effect the other way counts as inactive or inconclusive.

COc1ccccc1NC(=O)c1c(C)nn(-c2ccccc2)c1Cl	none
Cc1onc(-c2c(F)cccc2Cl)c1C(=O)N1CCc2ccccc2C1	Pf growth 48h 5.86µM, Pf growth 96h inconclusive
COc1nsnc1NS(=O)(=O)c1ccc(NC(=S)NC(=O)c2ccncc2)cc1	Sm TGR inh 32µM
O=C(CN(c1cccc(Br)c1)S(=O)(=O)c1ccccc1)N1CCc2ccccc2C1	none (no result: Pf growth 48h, SARS PLpro yeast, Pf growth 96h, AmpC inh no detg)
O=C(CCC(=O)Nc1ccc(Cl)cc1Cl)N/N=C/c1ccc([N+](=O)[O-])o1	Pf growth 48h inconclusive, Pf growth 96h inconclusive, Sm TGR inh inconclusive
O=c1[nH]c(O)c(C=Nc2ccc(Cl)cc2Cl)c(=O)[nH]1	none
CCOC(=O)Nc1ccc2c(c1)Sc1ccccc1N2C(=O)CCN1CCOCC1	none
CCC(C)[C@H](NC(=O)[C@@H]1CSC2c3ccccc3C(=O)N21)C(=O)NC1CCCC1 (some centres undefined)	Pf growth 48h inconclusive, Pf growth 96h inconclusive
COC(=O)c1[nH]c2ccc(C)cc2c1NC(=O)CCN1CCN(C2CCCCC2)CC1	none (no result: Pf growth 96h)
O=C(NCc1ccco1)c1c2c(nc3ccccc13)CCC2	Sm TGR inh 40µM
COc1cc(OC)cc(C(=O)NCC2CCCN(Cc3cccc(C(C)=O)c3)C2)c1 (centres undefined)	Pf growth 48h inconclusive, AmpC inh detg inconclusive, Pf growth 96h 8.28µM
COc1cc(C(=O)NCC(c2ccc(F)cc2)N2CCOCC2)ccc1OCc1ccccc1Cl (centres undefined)	Pf growth 48h 5.22µM, Pf growth 96h 9.28µM (no result: SARS PLpro yeast)
Cc1c(NS(=O)(=O)c2cc(C(=O)N3CCCC(C)C3)ccc2Cl)c(=O)n(-c2ccccc2)n1C (centres undefined)	none (no result: Pf growth 48h, AmpC inh detg, Pf growth 96h, Sm TGR inh)
CN1C(=O)[C@@H]2C[C@@]3([C@@]45C[C@H]6C(=O)N(C)[C@@H](Cc7ccccc7)C(=O)N6[C@@H]4Nc4ccccc45)c4ccccc4N[C@H]3N2C(=O)[C@@H]1Cc1ccccc1	Pf growth 48h 12µM, AmpC inh detg inconclusive, Pf growth 96h inconclusive
COc1ccc(C2=C(N)c3ccccc3C2=O)cc1	Pf growth 96h 10.4µM
COc1ccc([C@@H]2[C@@H]3C(=O)N(C(C)(C)C)C(=O)[C@@H]3[C@]3(Cc4ccc(Cl)cc4)C(=O)N(c4ccc(Br)cc4)C(=O)N23)cc1	Pf growth 48h inconclusive, AmpC inh detg inconclusive, Pf growth 96h inconclusive
O=C(c1cccc(Br)c1)c1cn(-c2ccccc2)nc1C(=O)c1ccccc1	Pf growth 48h 4.7µM, Pf growth 96h inconclusive
COc1cccc(C2CN(c3ccc(F)cc3F)N=C2c2cccs2)c1OC (centres undefined)	Pf growth 48h 5.9µM, AmpC inh detg inconclusive, Pf growth 96h 12µM
COc1ccc(C2/C=C\CN(CC3CC3)CC(=O)N2Cc2ccc(F)cc2)cc1 (centres undefined)	none
Cc1ccc(CNC(=O)c2nccnc2C(=O)O)cc1	Pf growth 96h 4.7µM
N#Cc1ccc(OCC(=O)N2CCN(S(=O)(=O)c3cccc(Cl)c3)CC2)cc1	Pf growth 48h inconclusive, Pf growth 96h 9.28µM
COc1ccc(C2C(C(=O)Nc3cccnc3)=C(C)Nc3nc(-c4cccs4)nn32)cc1 (centres undefined)	Pf growth 48h 12µM, Pf growth 96h inconclusive
Cc1cc(=O)n2nc(N3CCC(C(=O)Nc4c(C)cccc4C)CC3)sc2n1	none (no result: Pf growth 48h, SARS PLpro yeast, Pf growth 96h, AmpC inh no detg)
COc1ccc(C(=O)NC(=S)Nc2ccc(N3CCN(C(C)=O)CC3)cc2)cc1[N+](=O)[O-]	Pf growth 48h inconclusive, Sm TGR inh 8.9µM
Cc1c(Cl)cccc1NC(=S)N(CCCN1CCOCC1)Cc1cccs1	Pf growth 48h inconclusive
COc1ccc(C(=O)CCN2CCN(c3ccccc3OC)CC2)cc1	AmpC inh detg inconclusive, Pf growth 96h inconclusive, Sm TGR inh 0.56µM
Cc1cc(C)nc(/N=C(\N)Nc2ccc(SC(F)F)cc2)n1	Pf growth 48h 11.7µM, Pf growth 96h 13.1µM
NNC(=O)CSc1cccc2cccnc12	none
CC(C)OCCCNc1ncnc2sc3c(c12)CCCC3	none (no result: Pf growth 48h, SARS PLpro yeast, Pf growth 96h, AmpC inh no detg)
CC(C(=O)Nc1ncccn1)(c1ccccc1)c1ccccc1	Pf growth 96h inconclusive
Cc1ccc(C)c(CN2C(=O)c3ccccc3S(=O)c3ccc(C(=O)N(C)Cc4ccccc4)cc32)c1 (centres undefined)	none (no result: Pf growth 48h, SARS PLpro yeast, Pf growth 96h, AmpC inh no detg)
CC1=C(C)/C(=N\OS(=O)(=O)c2ccccc2)C=CC1=O	Pf growth 96h 13µM, Sm TGR inh 2.5µM (no result: Pf growth 48h)
CCC(=O)Nc1cccc(NC(=S)NC(=O)c2ccccc2)c1	Sm TGR inh 44.7µM
Cc1ccc(NC(=O)CN(C)C(=O)CNC(=O)c2ccc3c(c2)OCO3)cc1	AmpC inh detg inconclusive, AmpC inh no detg inconclusive
COCCOC(=O)C1=C(N)Oc2c(oc(CO)cc2=O)C1c1c(F)cccc1Cl (centres undefined)	AmpC inh detg inconclusive, Pf growth 96h 4.65µM (no result: Pf growth 48h)
Cc1ccccc1NC(=O)Cn1c(CCC(=O)O)ccc1-c1cccs1	Sm TGR inh 39.8µM
CC12CCC(c3c(CO)nn(-c4ccccc4)c31)C2(C)C (centres undefined)	Pf growth 48h inconclusive, AmpC inh detg inconclusive, Pf growth 96h 10µM
CN(C(=O)c1ccc(NC(=O)Cc2ccc(NC(=O)C3CCCN(C(=O)C4CCCCC4)C3)cc2)cc1)C1CC1 (centres undefined)	Pf growth 48h inconclusive, Pf growth 96h inconclusive
CS(=O)(=O)Nc1ccc(C(=O)NCCSCc2ccco2)cc1	AmpC inh no detg inconclusive, Sm TGR inh inconclusive (no result: Pf growth 96h)
COc1ccc(-c2cc(C(F)F)n3ncc(C(=O)N4CCCCC4)c3n2)cc1	Pf growth 48h inconclusive (no result: Pf growth 96h)
CCCCC(=O)Nc1ccc2c(c1)nc1n2CCN(CCOC)C1	none
COc1ccc2c(c1)CC1(CN2C)C(=O)NC(=O)N(CCc2ccccc2)C1=O (centres undefined)	Sm TGR inh 39.8µM
CCc1ccccc1NC(=O)CN1C(=O)COc2ccc(S(=O)(=O)N3CCCCCC3)cc21	none (no result: Pf growth 48h, SARS PLpro yeast, Pf growth 96h, AmpC inh no detg)
Clc1ccccc1CN(Cc1ccccc1)C(c1cccs1)c1nnnn1C1CCCC1 (centres undefined)	Pf growth 48h inconclusive, Pf growth 96h inconclusive (no result: SARS PLpro yeast, AmpC inh no detg)
COc1ccc(C2C3C=CCC(c4cccc(-c5ccc(C)cc5)c4)C3C(=O)N2Cc2ccccc2)cc1Cl (centres undefined)	Pf growth 48h 12µM, Pf growth 96h inconclusive, AmpC inh no detg inconclusive
CCN(c1cccc(C)c1)S(=O)(=O)c1nnc(NC(=O)c2ccccc2Cl)s1	Sm TGR inh 79.4µM (no result: Pf growth 48h, SARS PLpro yeast, Pf growth 96h, AmpC inh no detg)
Cc1nn(-c2ccccc2)c(Cl)c1C(=O)N(C)c1nc(-c2ccc(F)cc2)cs1	Pf growth 96h 7.38µM
COc1ccc(NC(=O)c2ccc(-n3cncn3)c([N+](=O)[O-])c2)cc1	Pf growth 48h inconclusive, Pf growth 96h inconclusive
COc1ccccc1NC(=S)N(Cc1ccco1)Cc1cc2cccc(C)c2[nH]c1=O	Pf growth 48h inconclusive

Source: PubChem
